Results taken from PubChem BioAssay (NCATS).
Inconclusive results are not listed. Values without a mark were called inactive. Calls follow the shape of the dose curve; as a rule, active = well fitted cell-killing curve with a large enough effect; inconclusive = small, poorly fitted or top-dose-only effect, or effect the other way; inactive = flat fitted curve, though single readings scatter.
% is scaled to controls: 0 for no effect and ±100 for the full control effect.

Each compound was assayed on Tov112D (assay: Primary qHTS to identify gynecologic anti-cancer compounds using libraries of approved drugs and bioactive compounds (AID 1345084; also: nearly all actives have a fitted effect of over 55% in size)). Conditions: Gynecologic cancer cell panel viability, ATPlite luminescence, 48 h; series mostly up to 57.5 µM; activity change, negative = cytotoxicity: at the top concentration.
Outline: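 Cytotoxicity screen measuring ATP content by luciferase luminescence. Each compound is applied at five concentrations for 48 h at 37 C with 5% CO2.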
`OC[C@H]1O[C@@H](OCc2ccccc2)[C@H](O)[C@@H](O)[C@@H]1O` was tested, and the “activity change, negative = cytotoxicity” value was 9.39%.
For `C=C1C(=O)OC2CC(COC(=O)C(C)C)=C(C(C)CCCOC(C)=O)[C@@H](OC(C)=O)C12` (some centres undefined), the “activity change, negative = cytotoxicity” value was 2.79% [at 25.3 µM].
In the case of `COc1cc(C(CO)C(OC2OC(CO)C(O)C(O)C2O)c2ccc(O)c(OC)c2)ccc1O` (centres undefined), the “activity change, negative = cytotoxicity” value was 6.93% [at 25.3 µM].
`C=C1CC2C3(C)C=CC(=O)OC(C)(C)C3CC(OC(C)=O)C2(C)C2C(=O)OC(C)C(=O)C12C` (centres undefined) was tested, and the “activity change, negative = cytotoxicity” value was -2.12% [at 25.3 µM].
In the case of `CC(C)(O)C(O)C(=O)OCc1ccc(O[C@@H]2O[C@H](CO)[C@@H](O)[C@H](O)[C@H]2O)cc1` (some centres undefined), the “activity change, negative = cytotoxicity” value was 9.47% [at 25.3 µM].
For `CC(=O)OC[C@@]12C(=O)C[C@@H](C)[C@]3(C[C@@H](c4ccoc4)OC3=O)[C@H]1CC[C@H](OC(C)=O)[C@]21CO1`, the “activity change, negative = cytotoxicity” value was -9.38% [at 25.3 µM].
In the case of `Cc1cc(C)c2nc(-c3ccccn3)cc(C(=O)Nc3ccc(S(=O)(=O)Nc4onc(C)c4C)cc3)c2c1`, the “activity change, negative = cytotoxicity” value was 11.6%.
In the case of `CC(=O)c1ccc(O[C@@H]2OC[C@@H](O)[C@H](O)[C@H]2O[C@]2(CO)O[C@H](CO)[C@@H](O)[C@@H]2O)c(O)c1`, the “activity change, negative = cytotoxicity” value was 0.178% [at 25.3 µM].
For `C=C1C[C@H](O)[C@@H](O)[C@@]2(C)C1[C@@H](O)[C@H]1OC(=O)C3[C@@H](C)[C@@H](O)[C@H](O)C2[C@]31C` (some centres undefined), the “activity change, negative = cytotoxicity” value was 3.84% [at 38.5 µM].
